From PubChem BioAssay (NCATS) come the findings set out here.

Inconclusive results are not listed. The source made the active and inactive calls. Unless noted, the call rests on the fitted dose curve; in most records, active means well fitted cell-killing curve with a large enough effect; inconclusive means small, poorly fitted or top-dose-only effect, or effect the other way; inactive means no such curve, though single readings can be large or run the other way.

Experiment [1] in a line: Quantitative High-Throughput drug screen in 47 multiple myeloma cell lines against the NCATS MIPE library collection: OCIMY5_PLB cell viability assay (AID 1918988). Further: nearly all actives have a fitted effect of over 65% in size. Further: potency means the concentration at half of the fitted maximal effect. Put shortly: (§1)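 500 cells/well; MIPE 4.0 drugs pin-transferred; 48 h, 37C, 5% CO2. CellTiter-Glo, 5 min RT, luminescence. Controls: DMSO 100%, media 0%.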
A short description of experiment [2]: Quantitative High-Throughput drug screen in 47 multiple myeloma cell lines against the NCATS MIPE library collection: OPM1_PLB cell viability assay (AID 1918989). Further: nearly all actives have a fitted effect of over 40% in size. Further: potency means the concentration at half of the fitted maximal effect. The method in brief: as §1
Experiment [3] can be described thus: Quantitative High-Throughput drug screen in 47 multiple myeloma cell lines against the NCATS MIPE library collection: U266_ATCC cell viability assay (AID 1919864). Further: nearly all actives have a fitted effect of over 35% in size. Further: potency means the concentration at half of the fitted maximal effect. The method in brief: as §1
Experiment [4] in a line: Quantitative High-Throughput drug screen in 47 multiple myeloma cell lines against the NCATS MIPE library collection: XG1_PLB cell viability assay (AID 1919866). Further: nearly all actives have a fitted effect of over 35% in size. Further: potency means the concentration at half of the fitted maximal effect. Put shortly: as §1
Experiment [5] in a line: Quantitative High-Throughput drug screen in 47 multiple myeloma cell lines against the NCATS MIPE library collection: PE2_PLB cell viability assay (AID 1919869). Further: nearly all actives have a fitted effect of over 35% in size. Further: potency means the concentration at half of the fitted maximal effect. Put shortly: as §1
Experiment [6] is described as follows: Quantitative High-Throughput drug screen in 47 multiple myeloma cell lines against the NCATS MIPE library collection: PCM6_Riken cell viability assay (AID 1919870). Further: nearly all actives have a fitted effect of over 30% in size. Further: potency means the concentration at half of the fitted maximal effect. The method in brief: as §1
The nature of experiment [7]: Quantitative High-Throughput drug screen in 47 multiple myeloma cell lines against the NCATS MIPE library collection: RPMI8226_ATCC cell viability assay (AID 1919871). Further: nearly all actives have a fitted effect of over 30% in size. Further: potency means the concentration at half of the fitted maximal effect. The method in brief: as §1
Experiment [8] in a line: Quantitative High-Throughput drug screen in 47 multiple myeloma cell lines against the NCATS MIPE library collection: OPM2_DSMZ cell viability assay (AID 1919872). Further: nearly all actives have a fitted effect of over 30% in size. Further: potency means the concentration at half of the fitted maximal effect. The method in brief: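 CellTiter-Glo ATP luminescence gave viability after 48 h compound treatment at 37C of 500 multiple myeloma cells per well. Normalisation used DMSO-only wells as 100% and media-only wells as 0% viability; primary qHTS of approved and investigational drugs.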

Experiment [9] in a line: Quantitative High-Throughput drug screen in 47 multiple myeloma cell lines against the NCATS MIPE library collection: KMS11_JCRBsus cell viability assay (AID 1919873). Further: nearly all actives have a fitted effect of over 50% in size. Further: potency means the concentration at half of the fitted maximal effect. The method in brief: as §1
Experiment [10] is described as follows: qHTS for identification of novel therapeutic agents for treatment of microphthalmiaassociated transcription factor (MiT) renal cell carcinoma (RCC) (AID 1963991; calls by dose curve; further: potency means the concentration at half of the fitted maximal effect). Conditions: CellTiter-Glo, 48 h; for z-score: stronger effect = lower value. Put shortly:
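Three TFE3-fusion RCC cell lines (UOK109, UOK124, UOK145), 500 cells/well, were exposed to the 1912-compound MIPE 4.0 library for 48 hours at 37 C. Viability was read by CellTiter-Glo luminescence, normalised to DMSO (100%) and empty wells (0%), with 11-concentration curve fits.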
(In qHTS, concentration-response curves come from the screen itself.)

The nature of experiment [11]: Quantitative High-Throughput drug screen in 47 multiple myeloma cell lines against the NCATS MIPE library collection: XG6_PLB cell viability assay (AID 1919865). Further: nearly all actives have a fitted effect of over 40% in size. Further: potency means the concentration at half of the fitted maximal effect. The method in brief: as §1
Experiment [12] is described as follows: Quantitative High-Throughput drug screen in 47 multiple myeloma cell lines against the NCATS MIPE library collection: VP6_DJ cell viability assay (AID 1919867). Further: nearly all actives have a fitted effect of over 40% in size. Further: potency means the concentration at half of the fitted maximal effect. The method in brief: as §1
Experiment [13] can be described thus: Quantitative High-Throughput drug screen in 47 multiple myeloma cell lines against the NCATS MIPE library collection: KMS28BM_JCRB cell viability assay (AID 1919874). Further: nearly all actives have a fitted effect of over 35% in size. Further: potency means the concentration at half of the fitted maximal effect. The method in brief:
as §1

The nature of experiment [14]: qHTS drug screen for cell cycle checkpoint inhibitors in PARPi-resistant BRCA-mutant ovarian cancer cell lines. (AID 1963452; calls by dose curve). Conditions: PEO1/OlaR viability, CellTiter-Glo luminescence, 96 h, stronger effect = lower value. Put shortly:
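PEO1, PEO4 and PEO1/OlaR ovarian cancer cells, 600 per well, exposed 96 h at 37C to a dilution series. Viability read by CellTiter-Glo luminescence, normalized to DMSO and empty wells; activity summarized as Z-AUC.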

The nature of experiment [15]: Quantitative High-Throughput drug screen in 47 multiple myeloma cell lines against the NCATS MIPE library collection: SKMM1_PLB cell viability assay (AID 1919863). Conditions: SKMM1 myeloma viability, CellTiter-Glo ATP, 48 h; viability: stronger effect = lower value. Put shortly: as §1
Background: ATP-based viability assays read luminescence as a measure of living cells.

Setting [16] is: TFE3-RCC UOK109 viability, measured here: UOK109 Z-AUC.
Where [17] appears, read: TFE3-RCC viability, measured here: UOK124 Z-AUC.
Setting [18] is: TFE3-RCC viability, measured here: UOK145 Z-AUC.
The mark [19] stands for this setting: measured here: PEO1 parental Z-AUC.

For the molecule `CCCN1CCO[C@@H]2c3cc(O)ccc3OC[C@@H]21`, the Potency in experiment [1] is 18700 nM (active). The Potency entry in experiment [2], in experiment [3], in [4], in experiment [5], in [6] and in experiment [7] was “inactive” each time. For the same molecule, the Potency result in experiment [8] and in [9] was “inactive” each time. Besides, the z-score in experiment [10] (setting [16]) came to 0.649; in experiment [10] (setting [17]), 0.425; in [10] (setting [18]) it was 0.561.
For `CCN1CCN(C(=O)Cc2ccc(Nc3ncc(F)c(Nc4ccc(C(=O)Nc5ccccc5Cl)cc4)n3)cc2)CC1`, the Potency in experiment [1] is 2640 nM (active); in [2] it was 5260 nM (active); in experiment [3] it was 7430 nM (active); in [11] it was 743 nM (active); in [4] it was 1180 nM (active); in [12], 2640 nM (active). The Potency in experiment [5] was 7430 nM (active); in [6], 2960 nM (active); in [7], 18700 nM (active); in [8] it was 6620 nM (active); in experiment [9], 743 nM (active); in [13], 1870 nM (active). The figures for the Z-AUC in [14], in [14] (setting [19]) and in [14] (measured here: PEO4 Z-AUC) were 0.278 (inactive), -0.415 and -1.09, respectively.
As for `CC1=C(O)C(=O)C=C2C1=CC=C1[C@@]2(C)CC[C@@]2(C)[C@@H]3C[C@](C)(C(=O)O)CC[C@]3(C)CC[C@]12C`, the Potency in experiment [2] was 743 nM (active); in experiment [15] it was 1050 nM (active); in experiment [3], 743 nM (active); in experiment [11] it was 743 nM (active); in experiment [4] it was 590 nM (active); in experiment [5], 743 nM (active). In addition, the Potency in [6] was 743 nM (active); in experiment [7] it was 1180 nM (active); in [8], 833 nM (active); in experiment [9] it was 935 nM (active); in experiment [13], 833 nM (active); in [10] (TFE3-RCC UOK109 viability), 2640 nM (active). The Z-AUC is -0.53 (inactive) in experiment [14], -1.33 in experiment [14] (setting [19]) and -0.972 in experiment [14] (measured here: PEO4 Z-AUC). In addition, the z-score in experiment [10] (setting [16]) is -1.17; in [10] (setting [17]) it was -1.16; in experiment [10] (setting [18]) it was -1.07.
Regarding `C[C@]12Cc3cn[nH]c3C[C@@H]1CC[C@@H]1[C@H]2CC[C@@]2(C)[C@H]1CC[C@]2(C)O`, in experiment [1], the Potency was 13200 nM (active). Moreover, the Potency result in experiment [3], in experiment [11], in experiment [5], in [6], in experiment [8] and in experiment [13] was “inactive” in each case.
As for `CCc1c(C(=O)C(N)=O)c2c(OCC(=O)O)cccc2n1Cc1ccccc1`, the Potency result in experiment [1], in experiment [2], in experiment [3], in experiment [11], in [5] and in experiment [6] was “inactive” each time. Also, the Potency result in experiment [7], in [8], in experiment [9] and in experiment [13] was “inactive” each time. The Z-AUC is 0.107 (inactive) in experiment [14], 0.125 in experiment [14] (setting [19]) and 0.188 in experiment [14] (measured here: PEO4 Z-AUC). Also, the z-score in experiment [10] (setting [16]) was -0.00568; in experiment [10] (setting [17]) it was 0.644; in experiment [10] (setting [18]) it was -1.8.
Consider `O=C(O)CNC(=O)c1c(O)c2ccccc2n(Cc2ccccc2)c1=O`, for which the Potency result in experiment [1], in experiment [2], in experiment [5], in [6], in experiment [9] and in [13] was “inactive” throughout. For the same molecule, the Z-AUC in experiment [14] is -0.292 (inactive); in experiment [14] (setting [19]), 0.683; in [14] (measured here: PEO4 Z-AUC), 0.802.
For `O=S(=O)(F)Cc1ccccc1`, the Potency result in experiment [1], in experiment [12], in [7], in experiment [8], in experiment [9] and in experiment [13] was “inactive” each time. In addition, the Potency was 13200 nM (active) in [2], 235 nM (active) in experiment [4], 105 nM (active) in [5] and 2640 nM (active) in experiment [6]. The Z-AUC in [14] was -0.434 (inactive); in experiment [14] (setting [19]), -0.355; in experiment [14] (measured here: PEO4 Z-AUC), 0.278. Also, the z-score in experiment [10] (setting [16]) is 0.128; in [10] (setting [17]), -1.89; in experiment [10] (setting [18]) it was 0.531.
In the case of `Cc1ccccc1-n1c(Cn2cnc3c(N)ncnc32)nc2cccc(C)c2c1=O`, the Potency in experiment [1] was 1660 nM (active); in [2], 332 nM (active); in [11], 469 nM (active); in [5], 296 nM (active); in experiment [6], 1660 nM (active); in experiment [8], 1050 nM (active). Also, the values for the Potency in experiment [13] and in experiment [10] (TFE3-RCC UOK109 viability) were 372 nM (active) and 235 nM (active), respectively. Moreover, the Z-AUC is -0.47 (inactive) in [14], 0.542 in experiment [14] (setting [19]) and 0.532 in experiment [14] (measured here: PEO4 Z-AUC). In addition, the z-score in experiment [10] (setting [16]) is -2.22; in experiment [10] (setting [17]) it was -1.13; in [10] (setting [18]) it was -1.88.
With `O=C(Oc1ccc([N+](=O)[O-])cc1)N1CCN(Cc2cccc(Oc3ccccc3)c2)CC1`, the Potency entry in experiment [1], in experiment [2], in [5], in [7] and in [8] was “inactive” throughout. In addition, the Potency in experiment [3] is 14800 nM (active). Also, the Z-AUC in experiment [14] is 1.13 (inactive); in [14] (setting [19]) it was 1.12; in experiment [14] (measured here: PEO4 Z-AUC), 1.4.
With `N#C[C@H](O[C@@H]1O[C@H](CO[C@@H]2O[C@H](CO)[C@H](O)[C@H](O)[C@H]2O)[C@H](O)[C@H](O)[C@H]1O)c1ccccc1`, the Potency in experiment [2] was 26400 nM (active); in [15], 20900 nM (active); in experiment [3], 23500 nM (active); in experiment [11], 18700 nM (active); in experiment [4], 23500 nM (active); in [12], 18700 nM (active). In addition, the Potency in experiment [5] was 18700 nM (active); in experiment [6], 18700 nM (active); in experiment [7], 23500 nM (active); in [9] it was 7430 nM (active); in experiment [13], 18700 nM (active).
For `c1ccc(CCCN2CCN(CCOC(c3ccccc3)c3ccccc3)CC2)cc1`, the Potency in experiment [1] is 20900 nM (active); in [2], 20900 nM (active); in experiment [3], 23500 nM (active); in experiment [4], 20900 nM (active); in experiment [5], 18700 nM (active); in experiment [6], 26400 nM (active). The Potency in experiment [7] is 20900 nM (active); in experiment [8] it was 26400 nM (active); in experiment [9] it was 20900 nM (active); in [13], 20900 nM (active).
Take `CC(C)(O)C=CC(=O)[C@](C)(O)[C@H]1[C@H](O)C[C@]2(C)[C@@H]3CC=C4[C@@H](C=C(O)C(=O)C4(C)C)[C@]3(C)C(=O)C[C@@]12C`: the Potency was 46.9 nM (active) in [1]; 105 nM (active) in [2]; 526 nM (active) in experiment [3]; 66.2 nM (active) in experiment [11]; 105 nM (active) in experiment [12]; 33.2 nM (active) in experiment [5]. The Potency in [7] is 52.6 nM (active); in experiment [8], 132 nM (active); in [9], 118 nM (active); in experiment [13], 166 nM (active); in experiment [10] (TFE3-RCC UOK109 viability), 83.3 nM (active). Besides, the values for the z-score in [10] (setting [16]), in experiment [10] (setting [17]) and in experiment [10] (setting [18]) were -3.73, -2.29 and -2.28, respectively.
